Screening results from PubChem BioAssay.
DT40 TDP1 CPT: qHTS for Inhibitors of human tyrosyl-DNA phosphodiesterase 1 (TDP1): qHTS in cells in presence of CPT | Potency, µM (series often up to 46.2 µM), hits mostly inhibitors | 420,000 compounds, 12% hits | chicken DT40 Tdp1-/-;hTDP1 cells + 20 nM CPT, ATP luminescence, 48 h; note: nearly all actives have a fitted effect of over 55% in size
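Cell growth measured by CellTiter-Glo luminescence after a minimum 48 h, 37 C compound exposure with 20 nM CPT in Tdp1-knockout DT40 cells stably expressing hTDP1, seeded 400/well; qHTS titration format.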
DT40 TDP1 no CPT: qHTS for Inhibitors of human tyrosyl-DNA phosphodiesterase 1 (TDP1): qHTS in cells in absence of CPT. DT40 Tdp1-/- hTDP1 cells, no CPT, ATP luminescence, 48 h. Potency, µM (highest dose often 46.2 µM), usual class: inhibitors. 420,000 compounds, 15% hits. AID 686978, 2013; note: nearly all actives have a fitted effect of over 55% in size
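Stably hTDP1-transfected Tdp1-null chicken DT40 cells were treated with library compounds minus camptothecin and grown for at least 48 hr at 37 °C, after which cellular ATP was quantified by luminescence.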
TDP1 block: qHTS Assay for Inhibitors of Tyrosyl-DNA Phosphodiesterase (TDP1) | 350,000 compounds, 0.28% hits | Tyrosyl-DNA phosphodiesterase 1 (Homo sapiens), Q9NUW8 | recombinant TDP1, AlphaScreen DNA substrate cleavage | Potency, µM (highest dose often 130 µM), hits mostly inhibitors; note: nearly all actives have a fitted effect of over 40% in size
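Enzyme-compound mixtures sat 15 min at room temperature, followed by a 5 min reaction with 15 nM final substrate and 10 min with AlphaScreen beads. Recombinant human Tdp1 was used at 1 nM final.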
Six1-Eya2 blk: qHTS Assay for Inhibitors of the Six1/Eya2 Interaction; activity change, % (test concentration not listed); 360,000 compounds, 0.56% hits; Homeobox protein SIX1 (Homo sapiens) + Protein phosphatase EYA2 (Homo sapiens), …; AlphaScreen GST-Six1/His-Eya2 binding, biochemical; active compounds read low; in the data active = activity change below about -65%; inconclusive = mostly about -30% to -63%
Target sequence (O00167 whole entry, looked up): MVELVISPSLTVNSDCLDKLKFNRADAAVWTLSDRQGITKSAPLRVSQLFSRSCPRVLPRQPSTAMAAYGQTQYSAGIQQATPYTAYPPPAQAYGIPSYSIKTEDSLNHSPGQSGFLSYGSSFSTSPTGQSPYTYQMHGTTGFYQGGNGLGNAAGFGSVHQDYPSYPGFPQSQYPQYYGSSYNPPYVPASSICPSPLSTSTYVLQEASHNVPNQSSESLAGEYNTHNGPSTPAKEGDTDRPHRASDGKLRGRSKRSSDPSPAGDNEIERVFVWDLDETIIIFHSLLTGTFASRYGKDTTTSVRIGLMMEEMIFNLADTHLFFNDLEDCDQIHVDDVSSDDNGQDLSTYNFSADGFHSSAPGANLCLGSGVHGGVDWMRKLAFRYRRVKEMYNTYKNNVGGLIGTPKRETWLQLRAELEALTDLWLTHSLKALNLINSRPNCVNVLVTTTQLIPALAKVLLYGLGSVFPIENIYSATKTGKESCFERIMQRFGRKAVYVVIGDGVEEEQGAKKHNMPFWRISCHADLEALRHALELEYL
Target sequence (Q15475 whole entry, looked up): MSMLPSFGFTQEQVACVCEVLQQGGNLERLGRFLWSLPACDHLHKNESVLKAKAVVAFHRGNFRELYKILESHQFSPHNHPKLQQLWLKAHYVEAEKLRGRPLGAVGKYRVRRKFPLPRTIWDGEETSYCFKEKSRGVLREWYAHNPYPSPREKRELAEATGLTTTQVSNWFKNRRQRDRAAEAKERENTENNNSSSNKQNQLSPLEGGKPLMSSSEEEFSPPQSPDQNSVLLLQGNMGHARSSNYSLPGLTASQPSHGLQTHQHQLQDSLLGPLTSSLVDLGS
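GST-Six1 + His-Eya2 (5X stock: 250/500 nM); Tris pH 8.0, 300 mM NaCl, 0.05% BSA, 0.02% Tween 20; GSH donor/Ni acceptor beads; 1 h 37 °C dark; AlphaScreen readout.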
IL-1B inflam inh: qHTS for Inhibitors of Inflammasome Signaling: IL-1-beta AlphaLISA Primary Screen; activity change, % at 57.5 µM; 360,000 compounds, 4.7% hits; THP-1 LPS/ATP IL-1B secretion, AlphaLISA, 16 h; active compounds read low; in the data active = activity change below about -50%; inconclusive = mostly about -30% to -49%
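THP-1 cells pretreated 1 hr with compounds (up to 57.5 uM final), then stimulated with LPS (250 ng/mL final) plus ATP (1.25 mM final); secreted IL-1B measured by AlphaLISA after 16 hr, decreased signal indicating inhibition.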
CtBP-E1A blk: qHTS Assay for Inhibitors of the CtBP/E1A Interaction; 340,000 compounds, 0.49% hits; AID 651724, 2012; AlphaScreen GST-E1A/His-CtBP binding, 1536-well; active compounds read low; CtBP / adenovirus E1A interaction (AlphaScreen); activity change, % (no concentration beside the values); in the data active = activity change below about -65%; inconclusive = mostly about -30% to -63%
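GST-E1A and His-tagged CtBP (125 nM each as 5X stock) were preincubated with pin-transferred compound for 2 h at 37 °C in the dark, then glutathione donor and nickel acceptor beads were added for 1 h before AlphaScreen reading.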
Each line names hits and unclear results; the compound was inactive in the other large screens. Only some compounds are listed: those with a hit (about 18% of all), similar ones and a draw of the others. Unless noted, calls come from the whole dose curve; as a rule, active = well fitted curve in the direction sought with a large enough effect; inconclusive = small, poorly fitted or top-dose-only effect, or another doubt; inactive = no such curve, though single readings can be large; an effect the other way counts as inactive or inconclusive.

C[C@H](CO)N1C[C@H](C)[C@@H](CN(C)C)Oc2c(NC(=O)C3CC3)cccc2C1=O	Six1-Eya2 blk inconclusive
O=C(NCc1cccc(C(F)(F)F)c1)c1ccc2sc([C@@H]3O[C@H](CO)[C@@H](O)[C@H]3O)nc2c1	DT40 TDP1 CPT inconclusive, DT40 TDP1 no CPT inconclusive (no result: TDP1 block)
CC1CCCCC1NC(=O)c1ccncc1 (configuration not stated)	none
NC(c1csc(Nc2cc(Oc3ccccc3)ncn2)n1)c1ccccc1Cl (configuration not stated)	DT40 TDP1 CPT inconclusive, DT40 TDP1 no CPT inconclusive, IL-1B inflam inh -89, CtBP-E1A blk inconclusive (no result: TDP1 block)
O=C(/C(=N/N=C/c1ccc(O)c(O)c1)c1ccccc1)c1ccccc1	DT40 TDP1 CPT 7.31µM, DT40 TDP1 no CPT 8.2µM, IL-1B inflam inh -75.7
O=C(Nc1cccc(C(F)(F)F)c1)Nc1nnc([C@@H]2C[C@H](O)[C@@H](CO)O2)s1	DT40 TDP1 CPT 18.4µM, DT40 TDP1 no CPT inconclusive (no result: TDP1 block)
O=S(=O)(c1ccc(NC(=S)N2CCN(c3ccc(O)cc3)CC2)cc1)N1CCOCC1	DT40 TDP1 CPT inconclusive, DT40 TDP1 no CPT 12µM
CC(C)c1cc(C(=O)N2CCCC(N3CCN(c4ccc(F)cc4)CC3)C2)no1 (configuration not stated)	DT40 TDP1 CPT inconclusive, DT40 TDP1 no CPT inconclusive
COc1ccccc1C(=O)Nc1cccc(SC)c1	none
O=C(Nc1ccc(Nc2ccccc2)cc1)C1CC1	DT40 TDP1 CPT 7.3µM, DT40 TDP1 no CPT 6.5µM
O=C(NCCCN1CCOCC1)c1ccc2c(c1)N(Cc1cccc(Cl)c1)C(=O)CS2	DT40 TDP1 CPT inconclusive, DT40 TDP1 no CPT 16.4µM
Cc1cc(C)cc(C(=O)Nc2ccc(-c3nc4ncccc4o3)cc2)c1	DT40 TDP1 CPT 20.6µM, DT40 TDP1 no CPT inconclusive (no result: Six1-Eya2 blk, IL-1B inflam inh, CtBP-E1A blk)
CC(C)C(=O)Nc1cccc(-c2cnc3ccccc3n2)c1	none
Cn1cc(CN2CCCCC2C(=O)Nc2ccc(-n3cccn3)cc2)cn1 (configuration not stated)	none
O=C1Nc2ccccc2/C1=N\N=C\c1ccc(O)c(O)c1	DT40 TDP1 CPT inconclusive, DT40 TDP1 no CPT inconclusive, IL-1B inflam inh -70.9
Clc1ccc2c(N/N=C/c3ccc(Br)cc3)ccnc2c1	DT40 TDP1 CPT inconclusive, DT40 TDP1 no CPT inconclusive, IL-1B inflam inh -98.3
CCOC(=O)c1ccc(NC(=O)c2nsc3ccccc23)cc1	DT40 TDP1 CPT 18.4µM, DT40 TDP1 no CPT inconclusive (no result: Six1-Eya2 blk, IL-1B inflam inh, CtBP-E1A blk)
CCn1c2ccccc2c2cc(/C=N/NC(=O)c3ccccc3C)ccc21	DT40 TDP1 CPT 2.59µM, DT40 TDP1 no CPT 2.59µM
Cn1c2ccccc2c(=O)c2ccc(C#CC3(N)CCCCC3)cc21	DT40 TDP1 no CPT 13µM, IL-1B inflam inh -86 (no result: TDP1 block)
c1ccc(Nc2nc(NCC3CCCO3)c3ccccc3n2)cc1 (configuration not stated)	DT40 TDP1 CPT 3.7µM, DT40 TDP1 no CPT 3.3µM, IL-1B inflam inh -101
COc1cc(/C=c2\s/c(=C(/C#N)C(=O)N3CCCC3)n(-c3ccccc3)c2=O)ccc1O	DT40 TDP1 CPT inconclusive, DT40 TDP1 no CPT 9.2µM
O=C(CCCCCn1c(=O)[nH]c2ccccc2c1=O)NCCc1ccccc1	DT40 TDP1 CPT 0.29µM, DT40 TDP1 no CPT 0.46µM (no result: Six1-Eya2 blk, IL-1B inflam inh, CtBP-E1A blk)
COC(=O)c1ccc(/C=N/OCC(=O)NC2CCCC(C)C2C)cc1 (configuration not stated)	DT40 TDP1 CPT inconclusive, DT40 TDP1 no CPT inconclusive
CCc1ccc(/C=C/C(=O)c2ccc(N3CCOCC3)cc2)cc1	DT40 TDP1 CPT inconclusive, DT40 TDP1 no CPT inconclusive, IL-1B inflam inh -89
CC(C)c1ccc(NC(=S)N2CCCC(c3ccc(F)cc3)=N2)cc1	DT40 TDP1 CPT inconclusive, DT40 TDP1 no CPT 29.1µM
COCCNC(=O)c1ccccc1NC(=O)Nc1ccccc1	IL-1B inflam inh -50
N[C@@H](CO)c1nnc([C@H](CC(=O)O)NC(=O)C2CCNCC2)o1	CtBP-E1A blk inconclusive
CCN(CC(=O)Nc1ccccc1C(=O)OC)S(=O)(=O)c1ccccc1	DT40 TDP1 CPT 23µM, DT40 TDP1 no CPT inconclusive
CCOc1ccc(N2C(=O)CC(N(Cc3ccco3)C(=O)CC)C2=O)cc1 (configuration not stated)	none
Cc1ccc(-c2noc(C3CCCN(S(=O)(=O)c4ccc5ccccc5c4)C3)n2)o1 (configuration not stated)	DT40 TDP1 CPT inconclusive, IL-1B inflam inh inconclusive
CN(C)S(=O)(=O)c1cccc(NC(=S)Nc2cccc3cnccc23)c1	DT40 TDP1 CPT 16µM, DT40 TDP1 no CPT 13µM, CtBP-E1A blk inconclusive
CCCCn1nc2cc(C(=O)NCC34CC5CC(CC(C5)C3)C4)ccc2c1OC	DT40 TDP1 CPT 18µM, DT40 TDP1 no CPT inconclusive
CCN(CC)S(=O)(=O)c1ccc(N2CCOCC2)c(NC(=O)c2cccc3ccccc23)c1	DT40 TDP1 CPT 26µM, DT40 TDP1 no CPT 16µM, IL-1B inflam inh inconclusive
CC(N)(C(=O)O)c1ccc(C(=O)O)cc1 (configuration not stated)	TDP1 block inconclusive (no result: Six1-Eya2 blk, IL-1B inflam inh, CtBP-E1A blk)
CC(=NCCc1ccccc1)C1=C(O)COC1=O	none
COc1ccc(CCNC(=O)CN(c2ccc(C)cc2)S(=O)(=O)c2ccc(OC)cc2)cc1	DT40 TDP1 CPT inconclusive, DT40 TDP1 no CPT 23µM (no result: TDP1 block, Six1-Eya2 blk, IL-1B inflam inh, CtBP-E1A blk)
